From PubChem BioAssay (Tox21)
Inconclusive results are not listed. Activity calls are given as the source filed them. Calls come from the whole dose curve; as a rule, active = well fitted cell-killing curve with a large enough effect in the repeat runs (not every such curve was filed as active); inconclusive = weak or mixed curves, or effect the other way; inactive = no such curve, though single readings can be large or run the other way.

Assay: qHTS assay to identify small molecule antagonists of the farnesoid-X-receptor (FXR) signaling pathway - cell viability counter screen (AID 743221); note: nearly all actives have a fitted effect of over 50% in size
Conditions: FXR-bla HEK293T viability, CellTiter-Glo luminescence, 16 h; series mostly up to 62.6 µM; activity change, negative = cytotoxicity: at the top concentration
Source text: National Center for Advancing Translational Sciences [NCATS]
NIH Chemical Genomics Center [NCGC]
U.S. Environmental Protection Agency [EPA]
National Institutes of Environmental Health Sciences [NIEHS]
National Toxicology Program [NTP]
U.S. Food and Drug Administration [FDA]
The farnesoid-X-receptor (FXR), a nuclear hormone receptor, is highly expressed in liver, intestine, kidney and adrenal cortex. Natural ligands of FXR are the bile acids (Cholic acid, Chenodeoxy cholic acid etc). FXR is an important regulator of diverse metabolic pathways, including the bile acid homeostasis, lipid and glucose metabolisms. FXR regulates the expression of target genes by binding either as a monomer or as a heterodimer with the retinoid X receptor (RXR). Numerous studies have reported that FXR exerts protective function during cholestasis, diabetes, liver regeneration, and cancer. To identify compounds that inhibit FXR signaling, GeneBLAzer FXR-UAS-bla HEK 293T cell line (Invitrogen, Carlsbad, CA) containing a beta-lactamase reporter gene under the control of a UAS response element was used to screen the Tox21 10K compound library. The cytotoxicity of the Tox21 compound library against the FXR-bla cell line was tested in parallel by measuring the cell viability using CellTiter-Glo assay in the same wells.
Tox21 Assay Protocol Summary:
FXR-bla cells were dispensed at 5000 cells/5uL/well in 1536-well black wall/clear bottom plates using a Multidrop Combi (Thermo Fisher Scientific, Waltham, MA) dispenser. After the assay plates were incubated at 37 C and 5% CO2 for 5 h, 23 nL of compounds dissolved in DMSO, positive controls or DMSO only was transferred to the assay plate by a Pintool station (Kalypsys, San Diego, CA), followed by addition of 1 uL Chenodeoxycholic acid (50 uM, final concentration in the wells). The assay plates were incubated at 37C for 16 h. After 1 uL of LiveBLAzerTM B/G FRET substrate was added using a Bioraptr Flying Reagent Dispenser (FRD) workstation (Beckman Coulter, Indianapolis, IN), the plates were incubated at room temperature for 2 h, and fluorescence intensity was measured by an Envision plate reader (PerkinElmer, Shelton, CT). For cell viability readout that measures cytotoxicity, 4uL/well of CellTiter-Glo reagent was added into the assay plates using a Bioraptr FRD. After 30 min incubation at room temperature, the luminescence intensity in the plates was measured using a ViewLux plate reader (PerkinElmer).
% is set by controls: 0 for no effect and ±100 for the full control effect.

Row | SMILES | activity change, negative = cytotoxicity
1 | CC(C)[N+](=O)[O-] | -1.61% (inactive)
2 | CC(C)CC(N(C)C)C1(c2ccc(Cl)cc2)CCC1 (stereo not given) | 6.2% (inactive)
3 | CC(=O)Nc1cc([As](=O)(O)O)ccc1O | -3.92% (inactive)
4 | COc1cc(OC)nc(Sc2cccc(Cl)c2C(=O)O)n1 | 11% (inactive)
5 | C[C@H]1CCC[C@H](O)CCCCCc2cc(O)cc(O)c2C(=O)O1 | 5.86% [at 81.1 µM] (inactive)
6 | CC(C)(C)C(=O)C(Oc1ccc(Cl)cc1)n1cncn1 (stereo not given) | -4% (inactive)
7 | Nc1ccccc1Cl | 1.76% (inactive)
8 | Cc1ncc2n1-c1ccc(Cl)cc1C(c1ccccc1F)=NC2 | 3.82% (inactive)
9 | CSc1ccc(C(=O)C(C)(C)N2CCOCC2)cc1 | 0.871% (inactive)
10 | CC(C1CC1)C(O)(Cn1cncn1)c1ccc(Cl)cc1 (stereo not given) | -6.72% (inactive)
11 | N#CC(CCc1ccc(Cl)cc1)(Cn1cncn1)c1ccccc1 (stereo not given) | 4.76% (inactive)
12 | ClC(Cl)C(Cl)Cl | 0.502% [at 81.1 µM] (inactive)
13 | COC(=O)c1c(C(F)F)nc(C(F)(F)F)c(C2=NCCS2)c1CC(C)C | 3.73% (inactive)
14 | CCN(CC)C(=O)[C@@H]1C=C2c3cccc4[nH]cc(c34)C[C@H]2N(C)C1 | -0.85% [at 232 µM] (inactive)
15 | C[C@]1(O)CC[C@H]2[C@@H]3CCC4=CC(=O)CC[C@]4(C)[C@@]3(F)[C@@H](O)C[C@@]21C | 27% [at 81.1 µM] (inactive)
16 | CCOP(=S)(OCC)SCSc1ccc(Cl)cc1 | 9.36% (inactive)
17 | N#CC(O)c1ccccc1 (stereo not given) | -0.499% (inactive)
18 | Nc1cc(Cl)ccc1O | -2.33% (inactive)
19 | Cc1nc(N)nc(N)n1 | 7.65% [at 81.1 µM] (inactive)
20 | COc1cc(OC)nc(Oc2cccc(Oc3nc(OC)cc(OC)n3)c2C(=O)O)n1 | -16.5% (inactive)

Row | SMILES | activity change, negative = cytotoxicity
21 | [As]#[In] | -2.14% (inactive)
22 | C=CCC1=C(C)[C@@H](OC(=O)[C@@H]2[C@@H](C=C(C)C)C2(C)C)CC1=O | -11.9% (inactive)
23 | Cc1ccccc1CO[C@@H]1C[C@@]2(C(C)C)CC[C@]1(C)O2 | -1.17% (inactive)
24 | O=C1CN=C(c2ccccc2)c2cc([N+](=O)[O-])ccc2N1 | 3.51% (inactive)
25 | C[C@]12CC[C@H]3[C@@H](CCC4=CC(=O)CC[C@@]43C)[C@@H]1CC[C@@H]2C(=O)O | 4.41% (inactive)
26 | NC(=O)c1cc([N+](=O)[O-])cc([N+](=O)[O-])c1 | -3.18% (inactive)
27 | CN1C(=S)CN=C(c2ccccc2)c2cc(Cl)ccc21 | 7.04% (inactive)
28 | CC(=O)CC(c1ccc(Cl)cc1)c1c(O)c2ccccc2oc1=O (stereo not given) | 17.7% [at 81.1 µM] (inactive)
29 | COc1ccc(C(=O)N2CCCC2=O)cc1 | 1.79% (inactive)
30 | O=C(CCN1CC1)OCC(CO)(COC(=O)CCN1CC1)COC(=O)CCN1CC1 | -5.74% (inactive)
31 | CCC/C(=N\OCC)C1=C(O)CC(CC(C)SCC)CC1=O (stereo not given) | -2.02% [at 81.1 µM] (inactive)
32 | ClC(Cl)(Cl)C(Cl)(Cl)Cl | 3.28% [at 81.1 µM] (inactive)
33 | CCC(Cl)[N+](=O)[O-] (stereo not given) | 1.16% [at 81.1 µM] (inactive)
34 | CN1CCN(C(=O)O[C@H]2c3nccnc3C(=O)N2c2ccc(Cl)cn2)CC1 | 9.25% (inactive)
35 | CC1CCCCC1NC(=O)Nc1ccccc1 (stereo not given) | -0.529% (inactive)
36 | O=C1OC(CCN2CCCCC2)OC1(c1ccccc1)c1ccccc1 (stereo not given) | -8.52% (inactive)
37 | COCC(=O)N(c1c(C)cccc1C)N1CCOC1=O | 12.1% (inactive)
38 | CCCCC(=O)Cl | -0.167% [at 81.1 µM] (inactive)
39 | CCN(CC)c1nc(C)cc(OP(=S)(OC)OC)n1 | 4.33% (inactive)
40 | NC1=NC(=O)C(c2ccccc2)O1 (stereo not given) | 6.62% (inactive)
